Compound activity from PubChem.
Most compounds without a hit are left out; they make up all but 15% or so of the library.
12-LOX inh – Primary qHTS assay for inhibitors of human arachidonate 12S-lipoxygenase (ALOX12): Round 2 | Polyunsaturated fatty acid lipoxygenase ALOX12 (Homo sapiens), P18054 | purified 12hLO, xylenol orange hydroperoxide absorbance | Potency, µM (highest dose often 108 µM), for inactives: top-dose activity change, negative = inhibition, usual class: inhibitors | actives 1.1% (n = 580,000) | AID 1671190, 2021
Target sequence (P18054 whole entry, looked up): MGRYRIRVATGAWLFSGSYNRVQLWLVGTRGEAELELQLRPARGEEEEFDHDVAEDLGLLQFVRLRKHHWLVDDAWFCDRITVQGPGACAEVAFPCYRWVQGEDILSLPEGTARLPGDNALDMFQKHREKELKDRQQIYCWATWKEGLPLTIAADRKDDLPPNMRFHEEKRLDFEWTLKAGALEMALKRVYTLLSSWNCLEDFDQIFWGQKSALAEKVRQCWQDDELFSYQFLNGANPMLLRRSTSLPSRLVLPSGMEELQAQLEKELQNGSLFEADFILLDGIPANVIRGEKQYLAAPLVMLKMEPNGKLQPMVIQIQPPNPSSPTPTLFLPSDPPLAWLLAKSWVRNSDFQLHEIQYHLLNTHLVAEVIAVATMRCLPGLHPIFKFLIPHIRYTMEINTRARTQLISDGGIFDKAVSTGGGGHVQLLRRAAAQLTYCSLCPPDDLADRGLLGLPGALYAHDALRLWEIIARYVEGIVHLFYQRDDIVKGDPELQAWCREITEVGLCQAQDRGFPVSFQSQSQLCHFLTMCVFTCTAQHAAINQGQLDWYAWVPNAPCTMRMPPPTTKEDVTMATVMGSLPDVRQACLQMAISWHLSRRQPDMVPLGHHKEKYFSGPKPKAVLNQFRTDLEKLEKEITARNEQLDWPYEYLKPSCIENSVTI
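Purified human 12hLO at 150 nM in 25 mM Hepes, 0.01% Triton X-100, pH 7.0, preincubated 15 min at room temperature with compound. Reaction started with 40 uM arachidonic acid, 30 min at room temperature. Hydroperoxide measured by Fe-xylenol orange, 573/405 nm absorbance ratio.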
TDP1 cell noCPT – qHTS for Inhibitors of human tyrosyl-DNA phosphodiesterase 1 (TDP1): qHTS in cells in absence of CPT; DT40 Tdp1-/- hTDP1 cells, no CPT, ATP luminescence, 48 h; Potency, µM (doses to about 46.2 µM), inactives show top-dose activity change, negative = growth inhibition, hits mostly inhibitors; actives 15% (n = 420,000); AID 686978, 2013; also: nearly all actives have a fitted effect of over 55% in size
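DT40 Tdp1-/-;hTDP1 cells, no CPT (DMSO vehicle only), 400 cells/well; compounds pin-transferred; ≥48 hr, 37 °C; CellTiter-Glo 30 min RT dark, luminescence read.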
Gal4-VP16 FLuc – VP16 counterscreen qHTS for inhibitors of ROR gamma transcriptional activity | Drosophila S2 Gal4-VP16 UAS-luciferase, luminescence, 20 h | Potency, µM (highest dose often 53.6 µM), for the others: at the top dose activity, negative = inhibition, actives largely listed as inhibitors | actives 3.5% (n = 310,000) | AID 2546, 2010;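 also: Gal4-VP16 expression switched on by copper sulfate through the metallothionein promoter; nearly all actives have a fitted effect of over 50% in size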
DT40 TDP1 CPT – qHTS for Inhibitors of human tyrosyl-DNA phosphodiesterase 1 (TDP1): qHTS in cells in presence of CPT; chicken DT40 Tdp1-/-;hTDP1 cells + 20 nM CPT, ATP luminescence, 48 h; actives 12% (n = 420,000); Potency, µM (top dose mostly 46.2 µM), inactives show top-dose activity change, negative = growth inhibition, usual class: inhibitors; also: nearly all actives have a fitted effect of over 55% in size
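Chicken DT40 Tdp1-/- cells stably complemented with human TDP1 were seeded at 400 cells/well in medium containing 20 nM camptothecin, exposed to pin-transferred compounds, and grown at 37 °C for at least 48 hr. Viability was read as ATP luminescence.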
RORgamma inh – qHTS for inhibitors of ROR gamma transcriptional activity; Nuclear receptor ROR-gamma (Mus musculus), P51450; Drosophila S2 Gal4-RORgamma UAS-luciferase reporter, 20 h; Potency, µM (doses to about 53.6 µM), without a hit: top-dose activity change, negative = inhibition, actives largely listed as inhibitors; actives 5.4% (n = 310,000); AID 2551, 2010; also: nearly all actives have a fitted effect of over 60% in size
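Stable Schneider cell line, Gal4 DNA-binding domain fused to ROR gamma, UAS-luciferase. Cmpd 1 hr RT → CuSO4 700 uM final → 20 hr RT → luciferase reagent 10 min → luminescence.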
ELG1 repair inh – qHTS screen for small molecules that inhibit ELG1-dependent DNA repair in human embryonic kidney (HEK293T) cells expressing luciferase-tagged ELG1. Potency, µM (doses to about 46.1 µM), inactives show at the highest dose activity change, negative = inhibition, usual class: inhibitors. HEK293T ELG1-luciferase reporter, luminescence, 16 h; DNA damage induced by 5-fluorouridine. actives 2.3% (n = 330,000); also: nearly all actives have a fitted effect of over 55% in size
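5-Fluorouridine DNA damage + compound/DMSO, 2,000 cells/well, 16 h, 37 °C/5% CO2. ONE-Glo, 30 min RT, luminescence. Readout = decrease in reporter signal.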
Active calls of the source: *; ? = inconclusive; / = no result shown; [ ] = another dose, or the depositor's remark. Calls follow the shape of the dose curve; as a rule, active = well fitted curve in the direction sought with a large enough effect; inconclusive = small, poorly fitted or top-dose-only effect, or another doubt; inactive = no such curve, though single readings can be large; an effect the other way counts as inactive or inconclusive. % is scaled to controls: 0 for no effect and ±100 for the full control effect; potency is read from the fitted curve at half-maximal effect.

SMILES | 12-LOX inh | TDP1 cell noCPT | Gal4-VP16 FLuc | DT40 TDP1 CPT | RORgamma inh | ELG1 repair inh
Cc1cncc(C(=O)N[C@@H]2CN(Cc3ccccc3)C[C@H]2CN(C)C)c1 | 23% | / | / | / | / | /
Cn1nc(C(=O)N2CCCn3nc(CO)cc3C2)c2ccccc2c1=O | 50% | / | / | / | / | /
COc1ccc(NC(=O)Cn2c(=O)c(-c3cc(C)ccc3NC(C)=O)nc3ccccc32)c(OC)c1 | -25% | -13% | / | -6% | / | /
CCC(OCC(O)CN1CCN(CCN2C(=O)c3cccc4cccc(c34)C2=O)CC1)c1ccccc1 (centres undefined) | ? | 6.5µM* | ? | 10µM* | ? | 21µM*
c1ccc(OCc2cc(CC3(NCc4ccc5c(c4)OCO5)COC3)no2)cc1 | 66%[176 µM] | / | / | / | / | /
CCc1ccc(-n2cnc3cc(C(=O)NCC(OC)OC)ccc32)cc1 | 8% | 14% | 4% | -20% | 11% | -2%
Cc1ccn2c(Nc3ccccc3)c(-c3c[nH]c4ccccc34)nc2c1 | ? | ? | / | 16µM* | / | /
Cc1cc(N2CCN(Cc3cn(C)nc3-c3ccccc3F)CC2)cc(C)n1 | 2% | 5.8µM* | 5% | 5.8µM* | 0% | 7%
Cc1ccccc1OCC(=O)N/N=C/c1cccc(Oc2ccc([N+](=O)[O-])cc2[N+](=O)[O-])c1 | 16% | 21µM* | 0% | 15µM* | ? | ?
Cc1ccccc1OCC(=O)NCC(c1ccc(Cl)cc1)N1CCOCC1 (centres undefined) | 4% | 16µM* | / | 21µM* | / | /
Cc1ccc(C(=O)N2C[C@@H](N)C[C@H]2C(=O)NC(C)C)cc1N1CCNC1=O | -9% | / | / | / | / | /
COc1ccc(-c2cc(C(F)F)nc(-n3nc(C)cc3C)n2)cc1 | -13% | ? | 1.4µM* | -17% | 0.89µM* | ?
O=C(NCCNc1ccc([N+](=O)[O-])cc1)c1cccc(Br)c1 | -1% | -6% | -10% | 10% | ? | 7%
CC1=CC(C)(C)N(C(=O)CSc2nnc(-c3ccc(C)cc3)o2)c2ccc(C)cc21 | -1% | 18µM* | 7% | ? | -20% | -9%
CCCCc1nc2cc(C(=O)NCc3cn(C)nc3C)ccc2o1 | -3% | ? | 0.063µM* | ? | 1µM* | -10%
CC(O)CNCCCOc1cccc(Oc2ccccc2)c1 (centres undefined) | ? | 16µM* | -3% | 16µM* | -22% | 10%
Cc1ccc2nsnc2c1S(=O)(=O)N[C@@H]1CC[C@@H](N)C1 | 78% | / | / | / | / | /
CCO[C@H]1OC(C(=O)N2CCCCCCC2)=C[C@@H](c2csc3ccccc23)[C@@H]1CCCO | 22% | -27% | 16% | -28% | 4% | -21%
CCOC(=O)C1(CCOc2ccccc2)CCN(Cc2ccc(OCC)c(CO)c2)CC1 | -18% | 18µM* | / | 15µM* | / | /
CN(CC(O)COc1ccccc1F)C1CCCCC1 (centres undefined) | -5% | -3% | 1% | 0% | -4% | 1%
Cc1cc(N/N=C/c2ccc(F)cc2)nc(NCc2ccccc2)n1 | 0% | 12µM* | ? | 8.2µM* | 11µM* | 0%
Cc1ccc(-c2nc3ccccn3c2NCc2ccc3c(c2)OCO3)cc1 | 0% | ? | -3% | 21µM* | -1% | ?
CC(=O)N1CCc2nn(CC(=O)Nc3cccc(Cl)c3C)c(=O)cc2C1 | 13% | / | / | / | / | /
O=C1CC(C(=O)NCc2cc3n(n2)CCN(C2CCCCC2)C3)C2(CCCC2)O1 (centres undefined) | 58% | / | / | / | / | /
COc1ccccc1NS(=O)(=O)c1ccc2oc(SCc3ccc(F)cc3)nc2c1 | -1% | 16µM* | ? | 16µM* | ? | 13%
